Results as given in ChEMBL document CHEMBL3988442, “University of Dundee, Small-Polar-MMV Screening Library” (2021).
The campaign covered roughly 48,000 compounds. About 13,000 (27%) showed an effect of 50% or more. The list shows a part of the results.

The compounds below were run on Wolbachia pipientis (assay: Anti-Wolbachia Cell-Based Screen). Conditions: 5 µM.
Assay type: functional
Set-up: scale not given: in the data most compounds retested in dose-response had high values

SMILES | Percent Effect [%]
Cc1ccc(C(NC(=O)Cn2cc(C3CC3)nn2)C2CC2)cc1 (stereo not drawn) | -17.63
CCc1ncc(C(=O)N2CCOCC2CC(=O)c2ccccc2)s1 (stereo not drawn) | -7.731
O=C(CCc1nccs1)N1CCN(c2ccccn2)CC1 | 104.9
CNC(=O)c1cc(C2CCCN2)n[nH]1.Cl (stereo not drawn) | 155.4
Cc1cc(C)n(CC2CCCN2C(=O)c2ccc3[nH]nnc3c2)n1 (stereo not drawn) | -17
CCOCC(=O)N1CCc2nc(C)nc(NC(C)C)c2CC1 | 81.04
Fc1ccc(CNc2ccccc2Cn2cncn2)cc1 | -15.58
O=C(O)C(F)(F)F.O=C([C@H]1CC[C@@H]2[C@@H](CCN2Cc2ccsc2)O1)N1CCOCC1 | -4.642
CCn1nc(-c2ccccc2F)ccc1=O | 11.86
COc1cccc([C@@H](C)n2ccnc2-c2cc3n(n2)CCNC3)c1 | -10.36
O=C(Cc1cccc(O)c1)N1CCC2(CC1)c1ccccc1CC2O (stereo not drawn) | -3.302
COc1ccc2c(ccn2CC(=O)N2CCCC2Cn2cccn2)c1 (stereo not drawn) | 2.808
COc1ccc2c(c1)CN(c1nc(C)cc(C)n1)CC2 | -6.244
CC(C)CN1C[C@@H]2CN(S(=O)(=O)c3cccs3)C[C@@H]2C1=O | -12.36
Cc1noc(C)c1CN1CC2(CCN(C(=O)c3ccoc3C)C2)CC1=O (stereo not drawn) | -6.391
CC(C)NC(=O)O[C@H]1COCCN(c2nc3ccccc3s2)C1 | 11.5
CC1=C(C#N)C(=O)NC(=O)/C1=C\c1c(C)nn(-c2ccc(C)cc2)c1O | 117.9
CS(=O)(=O)NC[C@H]1Cn2c(-c3ccc(F)cc3)cnc2CO1 | -20.98
CCC(C)N(Cc1sccc1C)C(=O)c1ccc(S(C)(=O)=O)cc1 (stereo not drawn) | 114.6
CCn1nnc2c1C(COC)CN(Cc1cccs1)C2.O=C(O)C(F)(F)F (stereo not drawn) | -4.503
CC(C)C1CN(C(=O)c2nccnc2N)CCS1 (stereo not drawn) | -3.274
Nc1nnc(CCCNc2ncnc3c2CCN(C(=O)C2CC2)C3)s1 | 2.255
CCCc1noc(CN2CCC(N(C)Cc3nnc(C4CC4)o3)C2)n1 (stereo not drawn) | 109.8
Cc1nn(C)c(N2CCOCC2)c1CNCc1nccs1 | -7.203
Cc1c[nH]cc1C(=O)N1CCN(CCc2cccs2)CC1 | -2.994
COc1ccc(OCC(=O)NS(=O)(=O)c2cc(C)ccc2C)cc1 | 6.123

SMILES | Percent Effect [%]
CNc1nc(CNC(=O)Nc2ccc(OC)cc2C)cs1 | 10.14
CCN1CCN(C[C@H]2CC[C@@H](Cc3ccc4c(c3)OCO4)O2)CC1 | 15.13
CC(C)=CCN1C[C@H]2CC[C@@H]1CN(C(=O)c1ccc(S(N)(=O)=O)cc1)C2 | -17.62
Cc1noc(CN2CCOC(CN(C)C)C2)n1 (stereo not drawn) | 4.204
Cc1cnn(CCNCc2nnc(-c3ccc(F)cc3)o2)c1 | 123.4
COc1ccc(CN2C[C@H]3CN(C(=O)c4ccno4)CCN3C2=O)cc1 | -1.817
O=C(c1cccc2c1OCO2)N1CCCC1Cn1cccn1 (stereo not drawn) | -0.6849
Cc1nn(C)c(C)c1C1COCCN1C(=O)c1cnc(N)c(Cl)c1 (stereo not drawn) | 1.304
c1cc(C2CCN(Cc3ccc4c(c3)OCO4)CC2)ccn1 | 106.9
Cc1cccc(C2CCCN2Cc2nc(N)nc(N(C)C)n2)c1C (stereo not drawn) | 140.3
O=C(Cc1cccc(F)c1)NCCCNC(=O)c1cccc(O)c1 | 95
N#Cc1nccnc1N1CCC(c2nc(C(F)(F)F)c[nH]2)CC1 | -6.885
Cc1cnn(CC2CN(CCc3ccncc3)CCO2)c1 (stereo not drawn) | -9.167
CC(C)NC(=O)COc1ccc(-c2nc(C(C)C)no2)cc1 | 114.1
CCCc1nc(C)c(C(=O)NS(=O)(=O)c2ccc(C#N)cc2)s1 | 11.71
Cc1ccc2nc(CN3CCCCC3CCn3cccn3)cn2c1 (stereo not drawn) | 89.18
CC(=O)Nc1ccc(Oc2ccc3c(c2)OCO3)nc1 | 99.6
CN1CCCN(C(=O)c2nc3sccn3c2-c2ncc[nH]2)CC1 | 108
Cc1cccc(OCC(O)CN2CCC(Cn3cccn3)CC2)c1 (stereo not drawn) | 104.3
O=c1oc(-c2ccc(F)cc2)nn1CC1CCCCO1 (stereo not drawn) | -16.49
Cc1cc(C(F)(F)F)c2c(C3CCN(S(=O)(=O)N(C)C)CC3)noc2n1 | -7.595
CN(CC(F)(F)F)C(=O)C1CSCN1C(=O)OC(C)(C)C (stereo not drawn) | 6.249
NCc1n[nH]c(=O)n1-c1ccccc1Oc1ccccc1 | -5.025
COc1ccccc1C1Cn2ccnc2CN1Cc1c[nH]nc1C (stereo not drawn) | 158.2
O=C(c1cc2c([nH]c1=O)CCC2)N1CCCCCC1c1ccncc1 (stereo not drawn) | 23.88
Cc1ccsc1CNC(=O)Cc1c(C)nc2c(c1C)c(=O)[nH]n2C | -0.5496

SMILES | Percent Effect [%]
CC(C)NC[C@H]1COCc2nc3cccnc3n21 | -0.2965
CNC(=O)C1CCC(NC(=O)N(C)Cc2c(C)noc2C)CC1 (stereo not drawn) | 3.279
CCc1ccc(C(=O)Nc2cc(N3CCNC3=O)ccc2Cl)o1 | 2.04
O=C(N[C@@H]1CCNC[C@H]1O)c1ccc(-c2ccc(F)cc2)cc1 | 15.94
Cc1csc(CN(C)CCCOc2cccc(C#N)c2)n1 | 1.685
CCS(=O)(=O)CCNC(=O)NCc1ccccc1-n1cccn1 | -14.43
COC(=O)N1CCN(C(=O)c2ccc(C)c(N3CCNC3=O)c2)CC1 | -15.45
CCN(C)S(=O)(=O)N1CCCC(c2cccc(C(=O)O)c2)C1 (stereo not drawn) | 10.58
COCCN1CCN(c2ncnc3nc(C)cc(C)c23)CC1 | -19.86
Cn1cc(CN2CCc3ncn(C)c3C2COCc2cccnc2)cn1 (stereo not drawn) | -2.593
O=C1CC2(CCN(C(=O)c3ccccc3)C2)Nc2ccccc2N1 (stereo not drawn) | 106.1
Cc1ccc(CCNC(=O)NCCCC(N)=O)c(C)c1 | -5.264
O=C(c1ccc2ncsc2c1)N1CCC(C(=O)O)(n2cccn2)CC1 | -48.02
CCC(CNC(=O)NC1CCN(C)CC1)Oc1ccccc1Cl (stereo not drawn) | 5.674
CC(C)c1nn(C)c(N(C)C)c1CNCc1cccnc1 | 3.817
Cc1ccc(S(=O)(=O)NC[C@H]2OC[C@@H](NCc3ccncc3)[C@@H]2O)cc1 | -4.658
CC(=O)c1cccc(NC(=O)CN2CCCCC2C(=O)N2CCCC2)c1 (stereo not drawn) | -9.292
Cc1cccc(CN2CCC3(CCCN(Cc4cnn(C)c4)C3)C2)n1.O=C(O)C(F)(F)F.O=C(O)C(F)(F)F (stereo not drawn) | 99.91
CCc1nnc2n1CCN(C(=O)c1ccccc1OCC1CC1)C2 | -2.361
O=C(CSc1ncccn1)N1C[C@H]2CC[C@@H]1CN(Cc1ccncc1)C2 | -5.142
CN(C)C(=O)c1cc(-c2ccncc2)[nH]n1 | 116.7
Cc1nc(CCCNC(=O)C2CC(=O)N(C(C)(C)C)C2)sc1C (stereo not drawn) | -4.767
Cc1ccc2nc(C(=O)N(C)[C@@H]3CC[C@@H](N4CCCC4)[C@@H]3O)cn2c1 | 129
CC(CCc1ccccc1F)C(=O)NS(=O)(=O)CC1CC1 (stereo not drawn) | -8.345
Cc1ccc(CC(=O)NC(C)C(=O)N2CCS(=O)(=O)CC2)cc1 (stereo not drawn) | -13.94
OC(COc1ccccc1)CN1CCc2c(ncn2C2CC2)C1 (stereo not drawn) | -5.117

SMILES | Percent Effect [%]
COc1ccccc1C(=O)N1CCN(C(=O)CCn2ccnc2)CC1 | 1.871
Cn1cc(C(=O)N2CC[C@@]3(O)CCN(C(=O)C4CCC4)C[C@H]3C2)cn1 | -11.15
COc1cccc(CC(=O)N2CCCC(c3n[nH]c4nccnc34)C2)c1 (stereo not drawn) | 81.22
COC[C@@H]1CCCN1C(=O)c1cc(-c2ccc(OC)cc2)n[nH]1 | -15.89
O=C(Cc1ccc(F)cc1)NCC1CCN(Cc2ccsc2)CC1 | 152.7
Cc1cnn(CC2CCCN2C(=O)c2cn(-c3ccccc3)nc2C)c1 (stereo not drawn) | -0.04653
CCN(CC)C(=O)Cn1ccc2cc(NC(=O)C3CC3)ccc21 | -9.83
Cc1nn(C)cc1CN1CCC(C2Nc3ccccc3S(=O)(=O)N2)CC1 (stereo not drawn) | -11.33
O=C(c1cc(-c2ccccc2)nc2onc(C3CC3)c12)N1CC[C@H](O)C1 | -0.1163
CCOc1ccc(CNC2CCCN(c3cccnn3)C2)cc1OC (stereo not drawn) | -5.556
Cl.NC1CCN(C(=O)c2c(F)cccc2Br)CC1 | 2.266
Cc1nnc(N2C[C@H](C(=O)NCC3CC3)[C@@H]3CCO[C@@H]3C2)s1.O=C(O)C(F)(F)F | 0.08379
COCCN1CCCC(C)(c2cc(O)[nH]n2)C1 (stereo not drawn) | 85
COc1ccccc1CN1CCN(CCN2CCOC2=O)CC1 | -7.896
Cc1cccc(-n2nc(CC(C)C)nc2[C@H](C)O)c1 | -4.735
Cc1occc1C(=O)N1CCc2c(CNS(C)(=O)=O)cncc2C1.Cl | 99.94
Cc1cc(N2CCC(C(=O)N(C)C)CC2)nc(-c2ccncc2)n1 | 121.6
O=C(c1scc2c1OCCO2)N1CCN(Cc2cccc(F)c2)CC1 | -25.63
COc1cc(CN(C)C(=O)NCc2ccccn2)ccc1SC | -14.77
O=C(c1coc(COc2ccccc2F)n1)N1CCC[C@H]1CO | 111.3
O=C(c1ccoc1)N1CCCn2nnc(COCC3CC3)c2C1 | -7.176
COCc1nc(CN2CC(C)(c3ccccc3)CCC2=O)no1 (stereo not drawn) | 5.849
Cc1c(-c2nnc(SCC(=O)O)n2C(C)c2ccccc2)cnn1C (stereo not drawn) | 8.856
COCc1cccc(CNCc2c(C)nn(C)c2N(C)C)c1 | -4.219
CCC(C)NC(=O)c1ccccc1-n1cnnn1 (stereo not drawn) | -7.012
